According to PubChem BioAssay (Tox21):
Inconclusive results are not listed. A number with no mark means an inactive call. Activity calls are given as the source filed them. Calls come from the whole dose curve; as a rule, active = well fitted cell-killing curve with a large enough effect in the repeat runs; inconclusive = weak or mixed curves, or effect the other way; inactive = no such curve, though single readings can be large or run the other way.

Experiment: qHTS assay to identify small molecule antagonists of the peroxisome proliferator-activated receptor gamma (PPARg) signaling pathway - cell viability counter screen (AID 743194); note: nearly all actives have a fitted effect of over 55% in size
Settings: PPARg-bla HEK293H viability, CellTiter-Glo luminescence, 17 h; Potency: co-treated with 50 nM rosiglitazone; series mostly up to 62.6 µM; activity change, negative = cytotoxicity: at the top concentration
Text: U.S. Tox21 Program National Center for Advancing Translational Sciences [NCATS] NIH Chemical Genomics Center [NCGC] U.S. Environmental Protection Agency [EPA] National Institutes of Environmental Health Sciences [NIEHS] National Toxicology Program [NTP] U.S. Food and Drug Administration [FDA] Tox21 Assay Overview: The peroxisome proliferator-activated receptors (PPARs) are lipid-activated transcription factors of the nuclear receptor superfamily with three distinct subtypes namely PPAR alpha, PPAR delta (also called PPAR beta) and PPAR gamma (PPARg). All these subtypes heterodimerize with Retinoid X receptor (RXR) and these heterodimers regulate transcription of various genes. PPAR-gamma receptor (glitazone receptor) is involved in the regulation of glucose and lipid metabolism. To identify the compounds that activate PPAR-gamma signaling, GeneBLAzer PPAR gamma UAS-bla HEK293H cell line (Invitrogen, Carlsbad, CA, USA) containing a beta-lactamase reporter gene under the control of an Upstream Activator Sequence (UAS) was used to screen the Tox21 compound library. The cytotoxicity of the Tox21 compound library against the PPARg-bla cell line was tested in parallel by measuring the cell viability using CellTiter-Glo assay in the same wells.
Tox21 Assay Protocol Summary: PPARg-bla cells were dispensed at 3000 cells/5uL/well in 1536-well black wall/clear bottom plates using a Multidrop Combi (Thermo Fisher Scientific, Waltham, MA) dispenser. After the assay plates were incubated at 37 C and 5% CO2 for 5 h, 23 nL of compounds dissolved in DMSO, positive controls or DMSO only was transferred to the assay plate by a Pintool station (Kalypsys, San Diego, CA), followed by addition of 1ul Rosiglitazone (50 nM, final concentration in the wells). The assay plates were incubated at 37 C for 17 h, and then 1 uL of LiveBLAzerTM B/G FRET substrate was added using a Bioraptr Flying Reagent Dispenser (FRD) workstation (Beckman Coulter, Indianapolis, IN, USA). The assay plates were incubated at room temperature for 1 h and fluorescence intensity was measured by an Envision plate reader (PerkinElmer, Shelton, CT). For cell viability readout that measures cytotoxicity, 4 ul/well of CellTiter-Glo reagent was added into the assay plates using a Flying Reagent Dispenser. After 30 min incubation at room temperature, the luminescence intensity in the plates was measured using a ViewLux plate reader (PerkinElmer).
% is set by controls: 0 for no effect and ±100 for the full control effect; potency is the fitted concentration of half-maximal effect.

| Structure (SMILES) | activity change, negative = cytotoxicity | Potency |
| --- | --- | --- |
| O=C(Nc1ccccc1)c1ccccc1I | -25.6% |  |
| CC(CC(C#N)(c1ccccc1)c1ccccc1)N(C)C (stereo not given) | -9.58% [at 81.1 µM] |  |
| CC(C(=O)c1ccccc1)N(C)C (stereo not given) | 6.95% [at 62.6 µM] |  |
| O=C(Nc1ccccc1)N(Cc1ccc(Cl)cc1)C1CCCC1 |  | 21.9 µM (active) |
| ClC(Cl)Br | 2.13% [at 81.1 µM, co-treated with 50 nM rosiglitazone] |  |
| N#CC(O)c1ccccc1 (stereo not given) | 1.57% |  |
| CCOP(=S)(OCC)SCSc1ccc(Cl)cc1 | 1% |  |
| C[N+](C)=CCl | 21.7% |  |
| ClCCOCOCCCl | -0.322% [at 81.1 µM, co-treated with 50 nM rosiglitazone] |  |
| COC(=O)C(C)Oc1ccc(Oc2ccc(Cl)cc2Cl)cc1 (stereo not given) | -4.8% |  |
| N#CC(Cl)(Cl)Cl | 11.7% |  |
| CC1(C)CON(Cc2ccccc2Cl)C1=O | 19.4% |  |
| OCCBr | 11.9% |  |
| O=NN1CCN(N=O)CC1 | -12.5% |  |
| COP(=S)(OC)Oc1c(Cl)cc(C)cc1Cl | -28.1% |  |
| CCc1cc2c(s1)-n1c(C)nnc1CN=C2c1ccccc1Cl | 14.2% [at 62.6 µM] |  |
| Nc1c(Br)cc([N+](=O)[O-])cc1[N+](=O)[O-] | 7.96% [at 81.1 µM, co-treated with 50 nM rosiglitazone] |  |
| C=C(C)[C@@H]1CC=C(C=O)CC1 | -2.07% |  |
| c1coc(-c2nc3ccccc3[nH]2)c1 | -0.94% |  |
| NC(=O)c1cc([N+](=O)[O-])cc([N+](=O)[O-])c1 | 6.62% |  |

| Structure (SMILES) | activity change, negative = cytotoxicity | Potency |
| --- | --- | --- |
| CCCSC(=O)Cl | -1.05% [at 81.1 µM, co-treated with 50 nM rosiglitazone] |  |
| CCOc1nc(C(Cl)(Cl)Cl)ns1 | 4.18% |  |
| ClCC(Cl)(Cl)Cl | 0.606% [at 81.1 µM, co-treated with 50 nM rosiglitazone] |  |
| CC1CCC(=O)O1 (stereo not given) | 11.7% [at 62.6 µM] |  |
| Cc1nc(N)nc(N)n1 | -2.46% [at 81.1 µM, co-treated with 50 nM rosiglitazone] |  |
| COC(=O)c1ccccc1S(=O)(=O)NC(=O)Nc1nc(C)cc(C)n1 | 2.86% |  |
| CC(=O)Nc1cc([As](=O)(O)O)ccc1O | 5.46% |  |
| CCOP(=O)(N=C1SCCS1)OCC | -7.29% |  |
| COc1ccc(C(=O)N2CCCC2=O)cc1 | 11.8% [at 62.6 µM] |  |
| CC(C)CC#N | -9.64% [at 81.1 µM, co-treated with 50 nM rosiglitazone] |  |
| CC1CN1P(=O)(N1CC1C)N1CC1C (stereo not given) | -14.5% |  |
| COC(=O)C1=CCCN(C)C1 | 0.85% |  |
| CC(CCc1ccccc1)NC(C)C(O)c1ccc(O)cc1 (stereo not given) | 1.67% |  |
| O=NN1CCCCC1 | 18.8% |  |
| CNC(=O)N(C)c1nc2ccccc2s1 | -19.8% |  |
| N#CCNCC#N | -0.568% |  |
| CSc1nc(N=[N+]=[N-])nc(NC(C)C)n1 | -35.5% |  |
| CN(C)CCc1ccc(O)cc1 | 0.793% |  |
| O=C(NCO)NCO | -19.8% [at 81.1 µM, co-treated with 50 nM rosiglitazone] |  |
| Clc1ccccc1N1CCNCC1 | 18.6% [at 62.6 µM] |  |
